# From PubChem BioAssay
# In the library only some 18% were active in any assay of this set; here they are far more common.
# LDHA block: LDHA (human) enzyme inhibition. P00338. purified LDHA, NADH/diaphorase-resazurin fluorescence; active compounds read low. activity change, % (values are at about 110 or 230 µM). actives 0.15% (n = 480,000); in the data active means activity change below about -30%; inconclusive means mostly about -25% to -30%
#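 Resorufin fluorescence (ex540/em590), read at 0 and 20 min after diaphorase/resazurin addition, reports the NADH left after a 5 min room-temperature reaction of 2 nM human LDH5 with 0.06 mM NADH and 0.2 mM pyruvate.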
# DT40 TDP1 CPT: growth inhibition of DT40 Tdp1-/-;hTDP1 cells with camptothecin (screen for TDP1 inhibitors); chicken DT40 Tdp1-/-;hTDP1 cells + 20 nM CPT, ATP luminescence, 48 h; Potency, µM (doses to about 46.2 µM), most hits filed as inhibitors; actives 12% (n = 420,000); AID 686979; further: nearly all actives have a fitted effect of over 55% in size
#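 Chicken DT40 Tdp1-/- cells complemented with human TDP1, 400 cells/well, exposed to compounds plus 20 nM camptothecin for at least 48 h at 37 C; viability read as ATP content by CellTiter-Glo luminescence.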
# VP16 counter: Gal4-VP16 reporter inhibition counter-screen. Potency, µM (series often up to 53.6 µM), hits mostly inhibitors. Drosophila S2 Gal4-VP16 UAS-luciferase, luminescence, 20 h. actives 3.5% (n = 310,000). AID 2546;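 further: Gal4-VP16 expression switched on by copper sulfate through the metallothionein promoter; nearly all actives have a fitted effect of over 50% in size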
# RORg inh: ROR gamma (mouse) transcription inhibition; Drosophila S2 Gal4-RORgamma UAS-luciferase reporter, 20 h; actives 5.4% (n = 310,000); Potency, µM (series often up to 53.6 µM), usual class: inhibitors; P51450; further: nearly all actives have a fitted effect of over 60% in size
# Target sequence (P51450 whole entry, looked up, the tested form may be a part): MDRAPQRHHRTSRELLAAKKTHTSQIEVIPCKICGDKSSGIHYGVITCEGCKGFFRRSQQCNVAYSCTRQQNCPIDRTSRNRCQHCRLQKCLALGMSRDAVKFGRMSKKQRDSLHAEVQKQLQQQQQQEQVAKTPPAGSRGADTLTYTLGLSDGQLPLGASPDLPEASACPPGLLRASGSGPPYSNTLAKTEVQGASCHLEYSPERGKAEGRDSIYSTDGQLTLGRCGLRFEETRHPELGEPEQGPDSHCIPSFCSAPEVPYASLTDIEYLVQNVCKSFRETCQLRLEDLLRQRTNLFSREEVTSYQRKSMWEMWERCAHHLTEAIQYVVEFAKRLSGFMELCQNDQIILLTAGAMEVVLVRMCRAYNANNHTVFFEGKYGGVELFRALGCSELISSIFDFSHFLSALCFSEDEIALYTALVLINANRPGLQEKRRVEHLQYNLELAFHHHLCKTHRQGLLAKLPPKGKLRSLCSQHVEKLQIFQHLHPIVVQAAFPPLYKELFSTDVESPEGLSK
#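 A Gal4/UAS one-hybrid system in insect cells: metallothionein-promoter Gal4–ROR gamma fusion plus Photinus luciferase reporter. Copper sulfate 700 uM final, 20 hr ambient incubation, luminescent detection after 10 min with reagent.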
# DT40 TDP1 no CPT: qHTS for Inhibitors of human tyrosyl-DNA phosphodiesterase 1 (TDP1): qHTS in cells in absence of CPT | AID 686978, 2013 | DT40 Tdp1-/- hTDP1 cells, no CPT, ATP luminescence, 48 h | actives 15% (n = 420,000) | Potency, µM (titrated, usually from 46.2 µM), actives largely listed as inhibitors; further: nearly all actives have a fitted effect of over 55% in size
#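 Chicken DT40 Tdp1-/- cells complemented with human TDP1, screened without camptothecin (DMSO vehicle only), 400 cells/well. Compounds pin-transferred, cells incubated at 37 °C for at least 48 hr. Growth read as ATP-dependent luminescence (CellTiter-Glo, 30 min at RT).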
# IL-1B inflam inh: inhibitors of inflammasome signaling (IL-1 beta secretion); THP-1 LPS/ATP IL-1B secretion, AlphaLISA, 16 h; active compounds read low; activity change, % at 57.5 µM; actives 4.7% (n = 360,000); in the data active means activity change below about -50%; inconclusive means mostly about -30% to -49%
#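 Secreted IL-1B measured by AlphaLISA bead assay after 16 h compound exposure of THP-1 cells; compounds (final up to 57.5 uM) added 1 h before LPS (250 ng/mL) and ATP (1.25 mM) stimulation; lower signal means less secretion.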
# A number is an active result; – = inactive; ? = inconclusive; · = no result given; ! = not active in a repeat; [ ] = dose if it differs, or a comment. Unless noted, the call rests on the fitted dose curve; in most records, active means well fitted curve in the direction sought with a large enough effect; inconclusive means small, poorly fitted or top-dose-only effect, or another doubt; inactive means no such curve, though single readings can be large; an effect the other way counts as inactive or inconclusive.
SMILES,LDHA block,DT40 TDP1 CPT,VP16 counter,RORg inh,DT40 TDP1 no CPT,IL-1B inflam inh
COc1cc(C)c(Br)cc1S(=O)(=O)NCc1ccncc1,–,10µM,–,?,9.2µM,–
CC(=NNc1nc2ccccc2o1)c1ncccn1,–,–,·,·,13µM,–
Cc1[nH]c2ccccc2c1C(=O)COC(=O)CCC(C)C,–,·,·,·,·,·
O=C(OCc1nnnn1-c1ccccc1)C1(c2ccccc2)CC1,–,·,·,·,·,·
COc1ccc2cc(COC(=O)c3nn(C)c(=O)c4ccccc34)ccc2c1,–,·,·,·,·,·
COc1cccc2c1C(=O)c1c(O)c3c(c(O)c1C2=O)C[C@](O)(C(=O)CO)C[C@H]3O[C@@H]1C[C@H](N)[C@H](O)[C@H](C)O1,·,·,7.1µM,1.1µM,·,·
O=C(CCCN1C(=O)/C(=C/c2ccccc2Cl)SC1=S)NCCCN1CCOCC1,–,20.6µM,12.6µM,5.01µM,?,-104.4
CS(=O)(=O)N(CC(O)CON=C1c2ccccc2-c2ccccc21)c1ccc(F)cc1 (stereo unspecified),–,–,–,?,?,–
CC(C)n1ncc2c(C(=O)Nc3ccc(F)cc3)c3c(nc21)CCC3,–,·,·,·,·,·
Fc1ccccc1COc1ccc(Br)cc1CNc1nn[nH]n1,–,·,·,·,·,·
N#Cc1c(C(F)(F)F)cc(-c2ccccc2)nc1SCCN1CCOCC1,–,21µM,–,–,?,–
O=C(NC(=S)Nc1ccccn1)c1ccc(-c2ccccc2)cc1,–,21µM,4µM,3.2µM,18µM,–
Cc1oc(-c2ccccc2)nc1C(=O)OCC(=O)N1CCC(C)CC1,–,·,·,·,·,·
CCc1noc(C)c1C(=O)Nc1nc(-c2ccc(OC)c(OC)c2)cs1,–,?,·,·,?,?
CC(=O)Nc1ccc(Oc2ccc([N+](=O)[O-])cc2Cl)cc1,–,10µM,–,–,?,-73
COc1ccccc1NC1(c2nnnn2-c2c(C)cccc2C)CCCC1,–,·,·,·,·,·
COC(=O)c1cc(NC(=O)c2ccc(OC)cc2)c(=O)oc1C,–,–,–,–,–,–
CCN1CCN(c2cc(C)c3cc(NC(=S)N(C)Cc4ccccc4)ccc3n2)CC1,–,?,–,–,?,–
C/C=C/Cn1c(SCc2ccc(F)cc2)nc2c1c(=O)[nH]c(=O)n2C,–,·,·,·,·,·
Cc1ccc(-c2noc(COc3ccccc3C(=O)N3CCN(C(C)C)CC3)n2)cc1,–,·,·,·,·,·
CC(Oc1ccccc1Cl)C(=O)NC(c1ccccc1)c1ccccc1 (stereo unspecified),–,·,·,·,·,·
CN(C)C(=S)SCCCCC#N,–,·,·,·,·,·
CCOC(=O)C1=C(CN2CCN(C(=O)c3ccco3)CC2)NC(=O)NC1c1ccc(Cl)cc1 (stereo unspecified),–,?,–,–,?,–
COc1ccccc1-c1nc(-c2cccc(C)c2)no1,–,–,22µM,?,?,–
COc1cccc(-c2nc(CSCC(=O)N3CCc4ccccc43)c(C)o2)c1,–,–,–[0.365 µM],–,–,–
SMILES,LDHA block,DT40 TDP1 CPT,VP16 counter,RORg inh,DT40 TDP1 no CPT,IL-1B inflam inh
CC(C)c1ccc(NC(=O)Nc2csc3c2CCCC3)cc1,–,?,·,·,?,·
C=CCNC(=O)C(=O)NCC(c1ccc2c(c1)OCO2)N1CCN(c2ccc(F)cc2)CC1 (stereo unspecified),–,16.4µM,–,–,?,–
Cc1cc(C)nc(SCC(=O)N/N=C\C(Br)=C\c2ccccc2)n1,–,6.5µM,?,–,15µM,–
Cc1nnc(NC(=O)CSC2CCCCC2)s1,–,1.8µM,–,22µM,5.8µM,–
O=C(c1ccc(COc2ccc3c(c2)CCC3)o1)N1CCN(c2ccccc2)CC1,–,14.6µM,·,·,?,-72.5
O=C(NNc1nc2ccccc2nc1C(F)(F)F)c1ccccc1,–,?,15.8µM,7.94µM,?,–
CCn1c(=O)c2sccc2n2c(CCCC(=O)N3CCN(c4ccccn4)CC3)nnc12,–,?,–,–,?,–
O=C(NCC(c1ccco1)S(=O)(=O)c1ccc(Cl)cc1)c1ccccc1F (stereo unspecified),–,?,·,·,16.4µM,·
C[C@]12CCC(=O)C=C1CC[C@H]1[C@@H]3CC[C@](O)(C(=O)CO)[C@@]3(C)C[C@H](O)[C@@]12F,·,?,–,–,26.6µM!,·
O=C(CCc1ccccc1)Nc1nnc(-c2cccs2)o1,–,–,10µM,6.31µM,–,–
Cc1ccc(NC2=C(Cl)C(=O)c3ccccc3C2=O)cc1,–,8.2µM,?,?,13µM,–
O=C1/C(=C/C=C/c2ccco2)SC(=S)N1c1ccc(O)cc1,–,18.4µM,–,–,?,–
CC1CCCCN1C(=O)C1CCN(c2nc(-c3ccccc3)nc3c2CCC3)CC1 (stereo unspecified),–,21µM,–,–,15µM,–
Cc1cc(=O)[nH]c(N/N=C/c2ccccn2)n1,–,3.7µM,–,?,4.6µM,–
O=C(NCc1ccc(F)cc1)C1CCC(CNS(=O)(=O)c2cccs2)CC1 (stereo unspecified),–,–,–,–,–,–
CCC(=O)Nc1cccc(NC(=S)NC(=O)c2cc3ccccc3o2)c1,–,?,–,–,?,–
O=C(Nc1nnc(SCc2cc(=O)c3ccccc3[nH]2)s1)c1ccccc1,–,23µM,·,·,7.3µM,·
Cn1c(-c2ccc(Cl)cc2)cc2ccccc21,–,·,·,·,·,·
COc1ccc(C2CC3(CC(C)(C)NC(=S)N3)Oc3cc(O)cc(C)c32)cc1OC (stereo unspecified),–,?,–,?,?,–
CCc1ccc([C@@H]2c3c(C)nn(-c4ccccc4)c3NC(=O)[C@H]2NC(=O)c2ccccc2)cc1,–,·,·,·,·,·
COc1ccc(/C=N/NC(=O)CSc2ccccn2)cc1OC,–,–,–,–,–,–
O=C(NC1(C(F)(F)F)C(=O)Nc2c1c(=O)[nH]c(=O)n2-c1ccc(F)cc1)c1cccs1 (stereo unspecified),–,·,·,·,·,·
